Source: PubChem BioAssay AID651813 (National Center for Advancing Translational Sciences (NCATS), 2012)
In all, about 2,100 compounds went through this assay and about 1,100 (52%) were called active. Inconclusive results (about 27%) are left out. The set was probably picked from earlier hits. The list shows a part of the results. Values without a mark were called inactive. The call rests on the fitted dose curve; in most records, active means well fitted inhibition curve with a large enough effect; inconclusive means small, poorly fitted or top-dose-only effect; inactive means no such curve, though single readings can be large or run the other way.

Biological target: DNA dC->dU-editing enzyme APOBEC-3G (Homo sapiens) (UniProt Q9HC16)
Assay: qHTS for inhibitors of Vif-A3G interactions: Cherry picks counterscreen;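 further: hits raise yellow fluorescence by blocking Vif-driven A3G-eYFP degradation; nearly all actives have a fitted effect of over 70% in size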;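 on max response: max response given as percent of control signal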
Details: HeLa A3G-eYFP + Vif (tagged APOBEC3G with the HIV-1 protein that degrades it), eYFP fluorescence, 24 h
Method in brief: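 Readout is eYFP fluorescence (488 nm excitation, 500-530 nm emission) measured on Acumen Explorer after 24 h compound exposure, several concentrations, at 37 deg C. Cells: HeLa stably co-expressing Vif and C-terminally eYFP-tagged A3G; MG132 positive control.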
Potency means the concentration at half of the fitted maximal effect.

Sequence of DNA dC->dU-editing enzyme APOBEC-3G (Homo sapiens) (Q9HC16 whole entry, looked up): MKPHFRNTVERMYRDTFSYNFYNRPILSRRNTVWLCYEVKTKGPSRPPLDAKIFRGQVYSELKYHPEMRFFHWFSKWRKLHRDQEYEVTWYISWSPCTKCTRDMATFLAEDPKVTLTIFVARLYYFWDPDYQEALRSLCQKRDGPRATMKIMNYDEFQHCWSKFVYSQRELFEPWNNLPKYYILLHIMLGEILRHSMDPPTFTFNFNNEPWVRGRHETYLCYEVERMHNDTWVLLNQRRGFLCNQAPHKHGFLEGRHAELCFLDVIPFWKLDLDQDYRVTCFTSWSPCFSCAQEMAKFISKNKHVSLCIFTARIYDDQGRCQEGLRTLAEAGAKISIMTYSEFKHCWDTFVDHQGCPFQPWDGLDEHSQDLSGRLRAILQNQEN

| SMILES | Potency | max response [%] |
| --- | --- | --- |
| COc1ccc(N=Cc2sc(O)c3ccccc23)cc1 | 3.96 µM (active) | – |
| CC(C)CC[n+]1ccccc1/C=C/c1ccc(N(C)C)cc1 | 16.4 µM (active) | – |
| COc1ccc(C2=NOC(C(=O)NCc3cccs3)C2)cc1OC (centres undefined) | 7.9 µM (active) | – |
| COc1ccc(-c2cc(C(F)F)n3ncc(C(=O)N4CCc5ccccc54)c3n2)cc1 | 2.23 µM (active) | – |
| COc1ccc(S(=O)(=O)Nc2cccc3ccccc23)cc1 | 5.17 µM (active) | – |
| CC1(C)CCN2CCC(C)(C)c3c(O)ccc1c32 | 5.59 µM (active) | – |
| COc1ccc2c(c1)c(/C=C/c1cc[n+](C)cc1)cn2C | 2.23 µM (active) | – |
| Cc1ccc(C(=O)CSc2nc(-c3ccccc3)ccc2C#N)cc1 | 10.3 µM (active) | – |
| Fc1ccccc1Nc1nc2ccccc2n2nnnc12 | 20.6 µM (active) | – |
| Cc1ccc(-c2cc(NC=O)c3ncc(-c4cccc(C(=O)N(C)C)c4)n3c2)cc1 | 8.86 µM (active) | – |
| Cc1cccc(-c2noc(-c3ccc(NCc4ccco4)c([N+](=O)[O-])c3)n2)c1 | 20.6 µM (active) | – |
| COC(=O)CCC(=O)NC(=S)Nc1sc(C)c(C)c1C(N)=O | 0.886 µM (active) | – |
| COc1ccc(NC(=O)C(NC(=O)/C=C\c2ccc3c(c2)OCO3)c2ccccc2)cc1 (centres undefined) | – | -17 |
| Cc1cc2nc3c(=O)n(CCc4ccccc4)c(=O)[nH]c3nc2cc1N | 3.66 µM (active) | – |
| CC(=O)c1sc2nc(-c3cccs3)cc(C(F)(F)F)c2c1N | 13 µM (active) | – |
| S=C(NC1CCCCC1)N(CCc1ccccc1)CCc1ccccc1 | – | -10.7 |
| COc1ccc(-c2cnc3c(NC=O)cc(-c4cc(OC)c(OC)c(OC)c4)cn23)cc1OC | 12.5 µM (active) | – |
| COc1ccc(/C=N/NC(=O)c2[nH]nc3c2CCc2ccccc2-3)cc1OC | 3.96 µM (active) | – |
| N#Cc1c(C(F)(F)F)cc(-c2ccccc2)nc1SCc1nc(N)nc(N2CCOCC2)n1 | 2.91 µM (active) | – |
| COc1ccc(NS(=O)(=O)c2cc([N+](=O)[O-])ccc2N/N=C/c2c(C)[nH]c3ccccc23)cc1 | 18.4 µM (active) | – |
| CCN(C)c1ccc(/C=C/c2ccnc3ccccc23)cc1 | 18.4 µM (active) | – |
| CC(C)(C)C(=O)c1sc2nc(-c3cccs3)cc(C(F)(F)F)c2c1N | 0.731 µM (active) | – |
| COc1cccc(Cn2c(-c3nonc3NC(C)=O)nc3ccccc32)c1 | 11.6 µM (active) | – |
| COc1cc(C(=O)Nc2ccc(C)cc2)c2ccccc2n1 | 2.5 µM (active) | – |
